Here are results for 26 molecules from PubChem BioAssay (NCATS).

Values joined by “and” are separate entries in the source; they are usually repeats but may differ in a detail not shown here. Equal entries are not always repeated. Inconclusive results are not listed. Values without a mark were called inactive. Active and inactive are the calls of the source. The call rests on the fitted dose curve; in most records, active means well fitted curve in the direction sought with a large enough effect; inconclusive means small, poorly fitted or top-dose-only effect, or another doubt; inactive means no such curve, though single readings can be large; an effect the other way counts as inactive or inconclusive.

A short description of experiment [1]: Viability qHTS for spleen associated tyrosine kinase inhibitor (SYKi) naive MV4-11 cells (AID 1963823). Further: nearly all actives have a fitted effect of over 40% in size. The gist of the method:
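CellTiter-Glo luminescence, 10 min room-temperature incubation, gave viability. Cells: naive MV4-11 (500/well), treated 72 hr at 37 C, 5% CO2.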
(In general: In qHTS, concentration-response curves come from the screen itself.)

A short description of experiment [2]: Quantitative highthroughput screen to assess conditional lethalithy of NOMO1 cells grown in RPMI1640 with untreated serum (RPMI+s) (AID 1963876). Further: nearly all actives have a fitted effect of over 35% in size.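 On Viability: 100% = DMSO wells and 0% = empty wells without cells.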 In outline: (§1)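 Each medium arm—HPLM with 10% dialyzed FBS, or RPMI1640 with 5 mM glucose and 10% untreated or dialyzed FBS—was screened against an 11-point, 3-fold compound titration for 48 h at 37 °C, with CellTiter-Glo luminescence as endpoint.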

The nature of experiment [3]: Quantitative highthroughput screen to assess conditional lethalithy of NOMO1 cells grown in RPMI1640 with dialyzed fetal bovine serum (RPMI+ds) (AID 1963877). Further: nearly all actives have a fitted effect of over 30% in size.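 On Viability: series mostly up to about 46 µM; 100% = DMSO control wells and 0% = empty wells.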 The gist of the method:
as §1

Experiment [4] can be described thus: Quantitative highthroughput screen to assess conditional lethalithy of P12 Ichikawa cells grown in Human Plasma-Like Medium with dialyzed fetal bovine serum (HPLM+ds) (AID 1963879). Further: nearly all actives have a fitted effect of over 35% in size. On Viability: series mostly up to about 46 µM. The settings on record: Potency: viability. The gist of the method:
as §1

Experiment [5] can be described thus: Quantitative highthroughput screen to assess conditional lethalithy of P12 Ichikawa cells grown in RPMI1640 with dialyzed fetal bovine serum (RPMI+ds) (AID 1963880). Further: nearly all actives have a fitted effect of over 35% in size.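 On Viability: 100% = DMSO wells and 0% = empty wells on each plate.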 The settings on record: Potency: P12-Ichikawa viability. The gist of the method: as §1
Experiment [6] can be described thus: Quantitative highthroughput screen to assess conditional lethalithy of P12 Ichikawa cells grown in RPMI1640 with untreated serum (RPMI+s) (AID 1963881). Further: nearly all actives have a fitted effect of over 35% in size.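 On Viability: series mostly up to about 46 µM; 100% = DMSO wells and 0% = empty wells without cells.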 To be noted: Potency: viability. The gist of the method: as §1
Experiment [7] is described as follows: Quantitative highthroughput screen to assess conditional lethalithy of SEM cells grown in Human Plasma-Like Medium with dialyzed fetal bovine serum (HPLM+ds) (AID 1963882). Further: nearly all actives have a fitted effect of over 35% in size. On Viability: series mostly up to about 46 µM. In outline:
as §1

Experiment [8] can be described thus: Quantitative highthroughput screen to assess conditional lethalithy of SEM cells grown in RPMI1640 with unreated serum (RPMI+s) (AID 1963883). Further: nearly all actives have a fitted effect of over 35% in size.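 On Viability: 100% = DMSO wells and 0% = empty wells without cells.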 The gist of the method: as §1
Experiment [9] in a line: Cellular viability qHTS for adrenocortical cancer (ACC) cell line SW-13 (AID 1963989). Further: nearly all actives have a fitted effect of over 65% in size.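 On activity (max response): cells grown in serum-free medium with ITS supplement; on the % scale 0 is the no-effect control and ±100 the full control effect.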 To be noted: SW-13 ACC cells viability, CellTiter-Glo, 48 h; activity (max response): active compounds read low. The gist of the method: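 48 h treatment, SW-13 in ITS/DMEM serum-free; doses up to 46 uM; readout CellTiter-Glo luminescence; curve fit four-parameter logistic.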
The nature of experiment [10]: Cellular viability qHTS for adrenocortical cancer (ACC) cell line NCI-H295R (AID 1963990). Further: nearly all actives have a fitted effect of over 60% in size.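 On activity change, negative = viability loss: 0% = DMSO only wells and -100% = full killing with cytotoxic reference compound.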 In outline: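 Compound titrations (up to 46 uM final) are applied to NCI-H295R cultures for 48 h at 37C. Viable cell number is estimated by CellTiter-Glo signal, normalised to DMSO and doxorubicin controls.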
The nature of experiment [11]: Quantitative highthroughput screen to assess conditional lethalithy of NOMO1 cells grown in Human Plasma-Like Medium with dialyzed fetal bovine serum (HPLM+ds) (AID 1963878). Further: nearly all actives have a fitted effect of over 35% in size.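 On Viability: 100% = DMSO wells and 0% = empty wells on each plate.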 In outline:
as §1

Experiment [12] is described as follows: Quantitative highthroughput screen to assess conditional lethalithy of SEM cells grown in RPMI1640 with dialyzed fetal bovine serum (RPMI+ds) (AID 1963884). Further: nearly all actives have a fitted effect of over 35% in size.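 On Viability: series mostly up to about 46 µM; 100% = DMSO control wells and 0% = empty wells without cells.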 In outline: as §1
Potency means the concentration at half of the fitted maximal effect.

With `Nc1[nH]nc2nnc(-c3c(-c4ccccc4)nn4ccccc34)cc12`, the Potency in [1] was 9.2 µM (active); in experiment [2], 1.48 µM (active); in [3], 2.64 µM (active); in experiment [4] it was 8.33 µM (active); in experiment [5] it was 13.2 µM (active); in experiment [6], 7.43 µM (active). In addition, the Potency in experiment [7] and in [8] was 23.5 µM (active) throughout. Besides, the activity (max response) in [9] was -4.73%. Also, the Potency entry in experiment [10] was “inactive”.

Take `CCC(c1ccc(O)cc1)C(CC)c1ccc(O)cc1` (centres undefined): the Potency in experiment [1] is 20.9 µM (active); in experiment [9], 17.8 µM (active); in experiment [10], 15.8 µM (active). Moreover, the Potency entry in experiment [2], in [3], in experiment [4], in experiment [5] and in experiment [6] was “inactive” throughout.

Turning to `CCCc1nn(C)c2c(=O)[nH]c(-c3cc(S(=O)(=O)N4CCN(C)CC4)ccc3OCC)nc12`, the Potency entry in experiment [1], in [2], in experiment [3], in experiment [11] and in experiment [10] was “inactive” in each case. Further, the activity (max response) in experiment [9] is 1.97% and 1.26%.

Turning to `CC(C(=O)O)c1ccc(-c2ccccc2)c(F)c1` (centres undefined), the Potency result in experiment [1], in [2], in [3], in [11] and in experiment [10] was “inactive” throughout. For the same molecule, the Potency in [7] was 14.8 µM (active). Moreover, in [9], the activity (max response) was -8.73%.

As for `Cc1cc(Nc2nc(N[C@@H](C)c3ccc(F)cc3)c(C#N)cc2F)n[nH]1`, the Potency in experiment [1] was 0.651 µM (active); in experiment [3], 2.64 µM (active); in experiment [5] it was 2.09 µM (active); in experiment [6] it was 2.35 µM (active); in experiment [7], 3.32 µM (active); in experiment [8], 2.96 µM (active). Moreover, the Potency is 2.64 µM (active) in experiment [12] and 3.16 µM (active) in experiment [9].

With `NC1(C(=O)N[C@@H](CCO)c2ccc(Cl)cc2)CCN(c2ncnc3[nH]ccc23)CC1`, the Potency in experiment [1] is 0.461 µM (active); in experiment [2] it was 10.5 µM (active); in [8], 3.32 µM (active); in experiment [12], 2.64 µM (active); in [10], 5.62 µM (active). Moreover, in [9], the activity (max response) is -21.3%.

`COc1ccc(S(=O)(=O)Nc2cc(-c3c(O)ccc4ccccc34)c(O)c3ccccc23)cc1`: the Potency in experiment [1] is 1.18 µM (active); in experiment [11], 20.9 µM (active); in experiment [4], 16.6 µM (active); in experiment [6], 20.9 µM (active); in [7] it was 14.8 µM (active); in experiment [8] it was 7.43 µM (active). Besides, the Potency in experiment [12] was 14.8 µM (active); in [10], 28.2 µM (active).

For the molecule `CCn1cc(C(=O)O)c(=O)c2cc(F)c(N3CCN(C)CC3)cc21`, the Potency entry in experiment [1], in [7], in experiment [8], in experiment [12] and in experiment [10] was “inactive” each time. Also, the Potency in [6] is 4.18 µM (active). Moreover, the activity (max response) in experiment [9] is 10.8% and 4.42%.

Take `CN1CCN(c2cc(C(=O)Nc3ccc4c(c3)-c3c(c(C(N)=O)nn3-c3ccc(F)cc3)CC4)c(Cl)cn2)CC1`: the Potency in [1] was 4.11 µM (active); in [11], 26.4 µM (active); in experiment [7] it was 23.5 µM (active); in experiment [10], 25.1 µM (active). The activity (max response) in [9] was -15.3%.

On to `CC(C)C(C)C=CC(C)C1CCC2C3=CC=C4CC(O)CCC4(C)C3CCC21C` (centres undefined), for which the Potency entry in experiment [1], in experiment [3], in experiment [11], in experiment [4], in [5] and in experiment [6] was “inactive” in each case. Besides, the Potency result in [8], in experiment [12] and in experiment [10] was “inactive” in each case. For the same molecule, in [9], the activity (max response) was 11.2%.

As for `Nc1ccc(N)c([N+](=O)[O-])c1`, the Potency in experiment [1] is 24.3 µM (active). Further, the activity (max response) in experiment [9] was -20.8%.

Regarding `COc1cc(Nc2nc3ccccc3nc2NS(=O)(=O)c2ccc(NC(=O)c3ccc(C)c(OC)c3)cc2)cc(OC)c1`, the Potency in experiment [1] is 18.6 µM (active); in [3], 7.43 µM (active); in experiment [5], 14.8 µM (active). Further, the activity (max response) in experiment [9] was 11.3%. The Potency result in experiment [10] was “inactive”.

Take `O=C(O)c1ccc(CCCc2ccc(OCCc3ccc(F)cc3)cc2)o1`: the Potency in experiment [1] was 5.17 µM (active); in experiment [9], 17.8 µM (active).

As for `Cn1cc(C2=C(c3c4n(c5ccccc35)CCC(CN)C4)C(=O)NC2=O)c2ccccc21` (centres undefined), the Potency is 2.15 µM (active) in experiment [1], 18.7 µM (active) in experiment [3], 10.5 µM (active) in experiment [8] and 11.8 µM (active) in experiment [12]. In [9], the activity (max response) was -20.5%. Moreover, in experiment [10], the activity change, negative = viability loss is -2.33% [at 9.17 µM].

As to `O=C(O)CCC=CCC[C@@H]1[C@H](N2CCCCC2)[C@@H](O)C[C@@H]1OCc1ccc(-c2ccccc2)cc1`, the Potency result in [1], in [3], in [4], in experiment [5], in experiment [6] and in [7] was “inactive” throughout. The Potency entry in experiment [8], in experiment [12] and in experiment [10] was “inactive” in each case. In addition, in experiment [9], the activity (max response) is -17.1%.

With `O=C1c2cccc(O)c2C(=O)c2c(O)cccc21`, in experiment [1], the Potency result was “inactive”. Besides, the activity (max response) in experiment [9] is 1.51%.

Take `Cn1ncc(NC(=O)c2nc(-c3c(F)cccc3F)sc2N)c1N1CC[C@@H](N)[C@H](F)CC1`: the results for the Potency in experiment [1] and in [9] were 0.235 µM (active) and 25.1 µM (active), respectively.

Take `CCOC(=O)Oc1ccc(CCNC(=O)[C@H](CCSC)NC(C)=O)cc1OC(=O)OCC`: the Potency entry in [1] was “inactive”. Also, the activity (max response) in [9] was 3.57%.

Regarding `O=C(Cn1ccnc1[N+](=O)[O-])NCc1ccccc1`, the Potency entry in experiment [1] is “inactive”. Further, the activity (max response) in experiment [9] is -1.05%.

`COc1ccc(CCN(C)CCCN2CCc3cc(OC)c(OC)cc3CC2=O)cc1OC`: the Potency result in [1] was “inactive”. Moreover, the activity (max response) in [9] is 5.36%.

With `c1ccc(-c2oc3ncnc(NC[C@@H]4CCCO4)c3c2-c2ccccc2)cc1`, the Potency in experiment [1] was 9.2 µM (active). Moreover, the Potency entry in experiment [7] is “inactive”. Besides, in experiment [9], the activity (max response) is -50.5%.

As for `COc1cc(C)c(Cc2cnc(N)nc2N)cc1OC`, in [1], the Potency result is “inactive”. For the same molecule, the activity (max response) in experiment [9] is -2.95%.

As for `Cc1ccc2nc(NCCN)c3ncc(C)n3c2c1`, the Potency in experiment [1] is 2.31 µM (active); in experiment [3], 26.4 µM (active); in experiment [11], 23.5 µM (active); in experiment [7], 11.8 µM (active); in experiment [8] it was 23.5 µM (active); in [12], 20.9 µM (active). For the same molecule, the Potency is 6.31 µM (active) in [9] and 8.91 µM (active) in [10].

In the case of `COc1cccc2c(NCc3ccccc3)nc(-n3c(N)nc4ccccc43)nc12`, the Potency was 2.35 µM (active) in experiment [1]; 16.6 µM (active) in [4]; 5.9 µM (active) in experiment [8]; 14.8 µM (active) in experiment [12]; 3.16 µM (active) in experiment [9].

On to `CCCS(=O)(=O)Nc1ccc(F)c(C(=O)c2c[nH]c3ncc(Cl)cc23)c1F`, for which the Potency was 11.6 µM (active) in [1], 11.8 µM (active) in [8] and 13.2 µM (active) in experiment [12].

As to `N#Cc1ccnc(N2C(=O)CC[C@H]2C(=O)N(c2cncc(F)c2)[C@H](C(=O)NC2CC(F)(F)C2)c2ccccc2Cl)c1`, the Potency result in experiment [1] and in experiment [10] was “inactive” each time. Besides, the Potency is 2.34 µM (active) in experiment [2]; 2.95 µM (active) in [6]; 3.31 µM (active) in [7]; 1.32 µM (active) in experiment [8]; 3.31 µM (active) in [12]. Besides, the activity (max response) in experiment [9] is 6.3%.
